Only some compounds are listed: those with a hit (about 1.1% of all), similar ones and a draw of the others.
SRC2 inh: inhibits human steroid receptor coactivator 2 | Q15596 | HEK293 GAL4-SRC2 luciferase reporter, luminescence | inhibition, % at 9 µM | actives 0.17% (n = 370,000);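 active means inhibition above the mean inhibition of all tested compounds plus 3 SD, set per campaign, cut at about 52% in these data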;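 further: 0% = DMSO treated cells and 100% = cells given Gossypol at 36 µM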
SRC3 inh: inhibits human SRC3 coactivator | actives 0.17% (n = 360,000) | HEK293 GAL4-SRC3 luciferase reporter, luminescence | AID 588352 | Q9Y6Q9 | inhibition, % at 3.6 µM;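 active means inhibition above a per-campaign cutoff, the mean of all compounds plus 3 SD, cut at about 60% in these data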;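 further: 0% = DMSO-treated cells and 100% = gossypol-treated cells at 36 µM; higher means less SRC3-driven luciferase light from the GAL4 reporter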
SRC1 inh: human NCOA1 inhibition; Q15788; HEK293 GAL4-SRC1 luciferase reporter, luminescence; inhibition, % at 3.6 µM; actives 0.12% (n = 360,000); AID 588354;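 active means inhibition above the campaign mean plus 3 SD, with each screening campaign given its own cutoff, cut at about 60% in these data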;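 further: 0% = DMSO treated cells and 100% = gossypol at 36 µM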
GalR3 antagonist: human GalR3 antagonism. HEK293 GalR3-CNG cAMP membrane potential fluorescence; galR3 body fused to GalR1 C-terminus. inhibition, % at 3 µM. actives 0.44% (n = 360,000). AID 651719;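 active means inhibition above the screen-wide average plus 3 SD, cut at about 13% in these data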;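 further: forskolin and galanin both at EC90 stimulate the cells; cAMP rise reported by CNG channel membrane potential dye signal; 0% = forskolin plus galanin with DMSO and 100% = forskolin alone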
LRH-1 inv ag: inverse agonists of human LRH-1 (NR5A2); O00482; HEK293T StAR-luciferase reporter, LRH-1 transfected, 24 h; inhibition, % at 3.6 µM; actives 0.13% (n = 360,000); AID 602396;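 active means inhibition above the mean inhibition of all tested compounds plus 3 SD, cut at about 73% in these data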;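 further: 0% = DMSO wells and 100% = reporter-only cells lacking LRH-1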
Target sequence (O00482 whole entry, looked up): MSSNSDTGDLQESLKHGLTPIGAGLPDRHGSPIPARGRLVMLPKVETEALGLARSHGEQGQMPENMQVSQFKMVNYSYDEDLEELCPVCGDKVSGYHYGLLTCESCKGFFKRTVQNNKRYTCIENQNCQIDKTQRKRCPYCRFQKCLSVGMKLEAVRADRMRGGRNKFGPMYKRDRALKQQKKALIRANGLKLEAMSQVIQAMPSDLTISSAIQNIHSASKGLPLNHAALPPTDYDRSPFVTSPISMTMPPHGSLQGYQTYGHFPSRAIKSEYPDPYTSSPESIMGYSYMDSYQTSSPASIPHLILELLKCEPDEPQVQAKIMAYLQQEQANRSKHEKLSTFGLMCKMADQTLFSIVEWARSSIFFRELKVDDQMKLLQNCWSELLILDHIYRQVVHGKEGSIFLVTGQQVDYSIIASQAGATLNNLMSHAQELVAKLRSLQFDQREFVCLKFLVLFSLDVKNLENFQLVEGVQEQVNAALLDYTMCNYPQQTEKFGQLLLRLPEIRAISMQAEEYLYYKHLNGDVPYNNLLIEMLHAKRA
COUP-TFII inh: inhibitors of human COUP-TFII (NR2F2); HEK293T NGFI-A luciferase reporter, luminescence; actives 0.7% (n = 370,000); inhibition, % at 8.6 µM; P24468; AID 686940;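 active means inhibition above a per-plate cutoff, mean inhibition of test wells between control levels plus 3 SD, cut at about 38% in these data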;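 further: cells cotransfected with COUP-TFII expression vector driving the NGFI-A reporter; 0% = median of COUP-TF2 test wells and 100% = reporter-only cells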
Gal4-VP16 ctr: counter-screen for COUP-TFII antagonists: inhibitors of VP16. inhibition, % at 8.5 µM. AID 687007. actives 25% (n = 2,500). HEK293 Gal4-VP16 luciferase reporter, luminescence. shares compounds with COUP-TFII inh; in the data active means inhibition above about 13%
NR2F2 inh conf: confirmation of human COUP-TFII (NR2F2) inhibitors; shares compounds with COUP-TFII inh; HEK293 NGFI-A luciferase reporter, luminescence; inhibition, % at 8.5 µM; actives 45% (n = 2,500); AID 687008;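 active means mean inhibition over three repeats above a set limit taken from the earlier primary screen, cut at about 38% in these data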;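 further: 100% = cells given the luciferase reporter alone without the COUP-TF2 vector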
The depositor's hits bear a star; / = no result given.

SMILES	SRC2 inh	SRC3 inh	SRC1 inh	GalR3 antagonist	LRH-1 inv ag	COUP-TFII inh	Gal4-VP16 ctr	NR2F2 inh conf
COc1ccc(/C=N/OCC(=O)Nc2cc(C)on2)cc1OC	4.2	16.4	-2.4	6.2	-9.7	1.8	/	/
COC(=O)c1ccc(CN2CCc3ccc(NC(=O)c4ccncc4)cc3C2)cc1	41.2	11.3	-32.3	1.9	9.1	48.1*	5.8	30.4
Cc1c(C(=O)Nc2ccncc2)sc2nc(-c3ccccc3)cn12	11.2	7.3	6.7	/	-36.1	51.7*	-41.0	11.5
CCC(C)(C)c1ccc(Oc2ccc(N)cc2)cc1	90.7*	76.8*	68.2*	2.6	68.8	94.7*	91.2*	97.9*
C#CCN(C[C@@H]1[C@@H](OC(=O)NCC2CCCCC2)[C@@H](OC(=O)NCC2CCCCC2)Cn2c(=O)ccc(=O)n21)S(=O)(=O)c1ccc(C)cc1	31.4	6.8	-4.9	-6.7	59.0	53.7*	45.2*	57.2*
Clc1ccc([C@H]2OC[C@@]3(CNCCc4c[nH]c5ccccc45)CS[C@H](c4ccc(Cl)cc4)N23)cc1	-8.0	/	/	/	/	5.0	/	/
CCCc1[nH][nH]c(=O)c1C(c1cccc(Cl)c1)C(C#N)C#N (stereo not drawn)	6.5	0.3	-1.1	-3.0	0.5	8.0	/	/
c1ccc2nc(-c3ccc(N4CCOCC4)cc3)ccc2c1	-51.9	-18.5	-41.1	-5.0	-98.7	-32.7	/	/
Cc1onc(-c2ccccc2)c1C(=O)NC(=S)NNC(=O)c1ccc(O)cc1O	22.7	72.6*	64.0*	-9.0	88.8*	50.4*	15.3*	54.3*
Cc1ccc(-c2nc(C3CCCN(S(=O)(=O)c4ccc(Cl)s4)C3)no2)cc1 (stereo not drawn)	0.2	/	/	/	/	-7.4	/	/
CCC(=O)Nc1nc(-c2ccc3c(c2)CC(C)N3S(C)(=O)=O)cs1 (stereo not drawn)	-2.4	-35.7	-29.1	-6.7	-16.6	0.3	/	/
COc1ccc(C2CC(=O)c3c(C)nc(N4CCN(Cc5ccccc5)CC4)nc3C2)cc1OC (stereo not drawn)	22.4	13.9	-3.9	-5.3	14.8	61.6*	8.4	39.1*
CC1Cc2cc(-c3csc(NC(=O)Cc4cccs4)n3)ccc2N1S(C)(=O)=O (stereo not drawn)	11.4	63.6*	53.3	10.1	62.5	81.2*	-1.9	85.4*
CC(C)(C)C(=O)Nc1ccc(N=Nc2ccccc2)cc1	46.2	50.8	52.4	-4.2	38.5	66.3*	-8.7	60.3*
COC(=O)c1cc(C(c2ccccc2O)C2CCCO2)n2cccc(C(C)(C)C)c12 (stereo not drawn)	-1.6	/	/	/	/	-5.6	/	/
Cc1ccc(NC(=O)C2CCCN(C(=O)c3ccc(Cl)cc3)C2)cc1S(=O)(=O)N1CCOCC1 (stereo not drawn)	-11.8	9.5	12.1	1.6	14.9	37.6*	-7.2	3.0
CCN(CC)CCCNc1cc2n(c(=O)n1)CCc1cc(OC)c(OC)cc1-2	-10.2	-15.1	-12.0	-2.8	-1.6	-13.0	/	/
Cc1cc(Cl)c(S(N)(=O)=O)cc1OCC(=O)NC1CCCCC1	-3.3	18.6	10.2	-4.3	18.3	21.4	/	/
CCC[C@H]1[C@@H](OC(=O)NCc2ccc(Cl)c(Cl)c2)CC[C@@]23CCCN2C(=O)CCC[C@@H]13	/	/	/	/	/	26.1	/	/
CCCCCn1ccc(=N)cc1	16.5	8.6	-7.2	8.5	-7.0	37.3	/	/
COc1ccc2cc3c(N)nn(C(=O)Cc4c[nH]c5ccccc45)c3nc2c1	56.3*	51.1	79.0*	-3.9	55.1	41.6*	23.9*	21.2
CCc1ccc(NC(=O)C2=CC(c3ccc(OC)c(OC)c3)=NS(=O)(=O)N2C)cc1	11.5	6.9	-4.3	/	20.7	38.2*	-2.2	25.9
CC(=NNC(=S)Nc1ccccc1Cl)c1ccccn1	27.9	62.8*	65.9*	-2.6	73.7*	50.6*	-12.3	-0.1
C[C@@H](/C=C/C(=O)OC(C)(C)C)Sc1ccc(C(C)(C)C)cc1	-33.3	/	/	/	/	-16.6	/	/
CCCCNC(=O)C1(C)CCCCN1C(=O)c1ccc2c(c1)C(C)(C)CCC2(C)C (stereo not drawn)	20.7	-12.4	25.1	-8.0	24.6	37.9*	-4.3	29.4
SMILES	SRC2 inh	SRC3 inh	SRC1 inh	GalR3 antagonist	LRH-1 inv ag	COUP-TFII inh	Gal4-VP16 ctr	NR2F2 inh conf
O=C(Nc1ccc(Cl)cn1)C1CCN(S(=O)(=O)c2cccs2)CC1	20.5	6.9	-21.2	0.4	21.5	52.9*	5.6	32.3
Cc1cc(C)n(CC(=O)NNC(=O)COc2ccc(Cl)cc2Cl)n1	-32.5	-16.9	-20.6	-7.4	13.7	-4.3	/	/
O=C(Nc1ccc(N2CCN(C(=O)c3ccccc3)CC2)c(Cl)c1)c1ccc(Br)o1	-14.4	-12.7	-0.7	-5.1	11.8	39.6*	4.1	20.3
CC1Cc2ccccc2N1C(=O)CSc1nnc2n1C(C)(C)Cc1ccccc1-2 (stereo not drawn)	5.1	-1.6	7.0	-4.7	11.6	8.9	/	/
COc1cccc(C(=O)NCC2(c3ccccc3)CCCC2)c1OC	-1.4	14.0	16.5	-0.2	5.1	44.9*	-8.2	16.8
CC(C)c1cc(C(C)C)c(S(=O)(=O)N2CCC(C(=O)NCC3COCCO3)CC2)c(C(C)C)c1 (stereo not drawn)	16.6	/	/	/	/	18.2	/	/
COc1ccc(-c2csc(NC(=O)c3ccccc3F)n2)cc1	-9.7	-29.9	8.0	-9.0	-19.5	8.8	/	/
O=C(NCCc1ccccc1F)c1ccc2c(c1)OCCO2	90.5*	73.8*	76.0*	-4.1	63.8	96.2*	63.1*	83.7*
Cc1cc(C(=O)CSc2ncnc3ccccc23)c(C)n1C1CC1	-4.5	13.1	-38.2	-7.3	-20.3	1.7	/	/
O=C(Cc1cccs1)N/N=C\c1ccccc1	-10.1	/	/	/	/	-11.5	/	/
CN(C)c1ccc(C=C2SC(=S)N(Cc3ccco3)C2=O)cc1	-11.7	-10.9	-14.3	-4.7	21.2	39.5*	-18.4	-1.5
CCOc1ccc(NC(=O)N2CCN(c3nc4ccccc4s3)CC2)cc1	9.1	7.4	14.6	-6.9	-28.4	16.9	/	/
N#Cc1c(NC(=O)CSc2ncn[nH]2)sc2c1CCCC2	75.2*	25.9	23.2	-5.1	38.8	76.8*	78.5*	74.3*
COc1cc(/C=N/NC(=O)c2ccncc2)ccc1OC(C)=O	11.5	5.2	11.8	-10.3	-2.4	5.0	/	/
Cc1cc(Cl)c(S(=O)(=O)N2CCN(c3ccccn3)CC2)cc1OCC(=O)NC1CCCCC1	34.1	11.5	11.7	6.5	6.2	42.9*	1.4	7.2
O=C1COc2ccc(-c3csc(=Nc4ccc(OC(F)F)cc4)n3CC3CCCO3)cc2N1 (stereo not drawn)	20.5	15.2	2.0	-2.8	21.9	5.8	/	/
CN(C)S(=O)(=O)N1CCC(Oc2cccc(C(=O)NCCC3=CCCCC3)c2)CC1	27.1	12.2	5.4	0.0	10.6	55.6*	-8.5	16.7
O=C1C(=Cc2ccc(Cl)cc2)Cc2ccccc21	-0.7	/	/	-5.8	1.4	-31.4	/	/
